Screening data as filed in PubChem.
Compounds with a hit are over-represented: about 3.6% of the library has one in this group of screens.
HTT promoter inh = HTT promoter inhibition | HEK293 HTT promoter firefly luciferase reporter, 24 h | AID 1508623 | Potency, µM (highest dose often 57.5 µM), for the others: top-dose activity change, negative = inhibition, hits mostly inhibitors | hit rate 0.93% among 48,000; also: nearly all actives have a fitted effect of over 50% in size
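Firefly luciferase signal from promoter-reporter HEK293 cells was scaled between vehicle (0%) and zero RLU (-100%). Compounds were tested at final concentrations of up to 57.5 uM over 24 h at 37 degrees C. PTC124 at 50 uM final served as control inhibitor.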
HTT-AS act = HTT-AS promoter activation. HEK293 HTT-AS promoter firefly luciferase reporter, 24 h; response scale: percent change from vehicle, -100% = no light. Potency, µM (series often up to 57.5 µM), without a hit: at the highest dose activity change, positive = activation, actives largely listed as activators. hit rate 0.24% among 48,000. AID 1508624; also: nearly all actives have a fitted effect of over 55% in size
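Firefly luciferase signal from promoter-reporter HEK293 cells was scaled between vehicle (0%) and zero RLU (-100%). Compounds were tested at final concentrations of up to 57.5 uM over 24 h at 37 degrees C. PTC124 at 50 uM final served as control inhibitor.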
S16 F2sN tox = cytotoxicity in S16 Pmp22-F2sN Schwann cells | Potency, µM (highest dose often 57.5 µM), without a hit: top-dose activity change, negative = cytotoxicity, most hits filed as cytotoxic | S16 Pmp22-F2sN Schwann cells viability, CellTiter-Glo, 24 h | hit rate 0.48% among 43,000; also: % is scaled to controls: 0 for no effect and ±100 for the full control effect; nearly all actives have a fitted effect of over 65% in size
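Rat S16 Schwann reporter line, 24 h treatment with library compounds delivered at 23 nL per well. Cell viability by CellTiter-Glo luminescence.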
mTORC1 inh = reduces mTORC1 signaling in Tsc2 and p53 null MEF cells. hit rate 0.78% among 44,000. Potency, µM (top dose mostly 38.3 µM), for inactives: top-dose activity change, negative = inhibition, actives largely listed as inhibitors. Tsc2-/- p53-/- MEF, phospho-rpS6 immunofluorescence/PI, 24 h;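 also: plate controls were DMSO for no effect and rapamycin for full effect; nearly all actives have a fitted effect of over 50% in size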
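Immunofluorescence of rpS6 phosphorylation in Tsc2-/-, p53-/- MEFs after 24 h compound exposure, normalized to propidium iodide signal. Activity is expressed as % positive cells, thresholded with 7.5 nM rapamycin.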
SKOV3 invasion = blocks SKOV3ip1 adhesion and invasion in omental model | SKOV3ip1-GFP adhesion/invasion on 3D omental model, fluorescence | Potency, µM (series often up to 45.8 µM), without a hit: top-dose activity change, negative = inhibition, actives largely listed as inhibitors | hit rate 0.1% among 46,000;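 also: plate controls were DMSO wells for no effect and tomatine positive control wells for full effect; nearly all actives have a fitted effect of over 65% in size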
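Primary human omental fibroblast/mesothelial 3D culture pre-formed 48 h. SKOV3ip1-GFP cells added with compounds (0.36-46 umol/L), incubated 2 h RT/16 h 37 C, fixed; GFP cells quantified at 488/509 nm.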
PMP22 txn prim = modulates PMP22 transcription in S16 Schwann cells; S16 Pmp22-F2sN Schwann cells (luciferase reporters placed in the Pmp22 gene), FLuc/NLuc coincidence luminescence, 24 h; Potency, µM (doses to about 57.5 µM), for inactives: at the highest dose activity change, negative = inhibition, hits mostly inhibitors; hit rate 2% among 43,000; AID 1508649; active = clear falling dose curves in both reporters; inconclusive = both reporters move, but less clearly or upward; inactive = either reporter flat; the % is the NLuc reporter signal; also: % is scaled to controls: 0 for no effect and ±100 for the full control effect
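S16 Schwann cells carrying FLuc/NLuc coincidence reporter in the Pmp22 3' UTR treated with compound 24 h at 37C; FLuc then NLuc luminescence read sequentially by dual-luciferase reagents.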
Active calls of the source: *; i = inactive; ? = inconclusive; · = no result given; ! = repeats disagree; [ ] = dose if it differs, or a comment. Unless noted, calls follow the shape of the dose curve; as a rule, active = well fitted curve in the direction sought with a large enough effect; inconclusive = small, poorly fitted or top-dose-only effect, or another doubt; inactive = no such curve, though single readings can be large; an effect the other way counts as inactive or inconclusive. Potency is read from the fitted curve at half-maximal effect.

SMILES | HTT promoter inh | HTT-AS act | S16 F2sN tox | mTORC1 inh | SKOV3 invasion | PMP22 txn prim
O=C(CSc1nncn2c1cc1occc12)Nc1ccc(F)c(Cl)c1 | -4.5% | -13.9% | -2.7% | -15.2% | 3.7% | -26.0%
CN(C)c1ccc(Nc2nc3ccccc3n3nnnc23)cc1 | -19.9% | -17.3% | ? | -0.9% | 3.5% | 13.5µM*
COc1ccc(NCc2cccn2-c2nnc(N3CCCCCC3)s2)cc1 | ? | -65.5% | 6.6% | -14.0% | -26.0% | -19.0%
CCCOc1ccc(C(=O)Nc2cccc(NC(=O)c3ccc(Cl)cc3Cl)c2)cc1 | -9.7% | 5.0%[11.5 µM] | 14.1µM* | -10.2% | ? | ?
CCOC(=O)c1c(NC(=O)COc2ccc(OC)cc2)sc(C(=O)N(CC)CC)c1C | 11.2µM* | -58.1% | ? | -0.7% | i | ?
Cc1cccc(-c2nc(CN3CCCC(C(=O)NCCc4ccc(Cl)cc4)C3)c(C)o2)c1 (configuration not stated) | 31.6µM* | -46.4% | -25.2% | -17.9% | ? | ?
O=C(NCc1ccc2c(c1)CCN2C(=O)c1ccccc1)Nc1cccc(C(F)(F)F)c1 | 22.4µM* | -46.4% | 5.8% | -20.0% | -4.4% | -12.0%
CCOc1ccn(-c2ccc(F)cc2)c(=O)c1C(=O)Nc1ccc(Oc2ccnc(N)c2Cl)c(F)c1 | -9.3% | -16.3% | · | · | 6.7% | ·
CCOc1ccc(-c2nnc(SCC(=O)Oc3ccccc3)o2)cc1 | 2.82µM* | -89.5% | 9.4% | -2.2% | -4.1% | -10.4%
Cc1ccc(NCc2cccn2-c2nnc(N3CCCCCC3)s2)cc1 | 7.94µM* | -61.7% | -0.3% | -3.9% | 46.2% | ?
CCc1ccc(OCC(=O)N(Cc2ccc(C)cc2)Cc2ccco2)cc1 | -23.9% | -14.3% | 7.6% | 4.14µM* | 1.9% | ?
Cc1nc2cccnc2n1-c1cccc(C(=O)N2CCN(c3ccc(Cl)cc3)CC2)c1 | 10µM* | -45.5% | ? | -14.7% | -9.7% | 15.6µM*
Cc1ccc(CSc2nnc(-n3c(=O)c(C#N)cc4c(=O)n5cccc(C)c5nc43)s2)cc1 | -17.2% | -10.6% | 3.2% | -2.9% | -7.8% | ?
COc1ccc(OC)c(NC(=O)c2nc(S(=O)(=O)Cc3ccc(F)cc3)ncc2Cl)c1 | ? | -94.0% | 4.47µM* | 2.93µM* | 6.31µM* | ?
CCCN(CCC)CCNC(=O)c1cc(-c2ccc(Br)s2)nc2ccccc12 | -26.8% | -22.5% | ? | ? | ? | ?
O=C(CCS(=O)(=O)c1nc(-c2cccs2)cc(C(F)(F)F)n1)Nc1cccc(O)c1 | ? | -94.2% | ? | 13.1µM* | ? | ?
Cc1cccc(CCNC(=O)c2c[nH]c3ccc(S(=O)(=O)Nc4ccccc4F)cc3c2=O)c1 | 22.4µM* | -46.0% | -1.1% | 0.6% | i | ?
Cc1nc(-c2ccc(OCC(C)C)c(C#N)c2)sc1C(=O)O | 5.01µM*! | -81.4% | · | · | -5.5% | ·
Cc1cccc(N2CCN(CCNC(=O)Nc3ccc(Cl)cc3)CC2)c1C | ? | -55.2% | ? | 18.5µM* | ? | ?
Cc1[nH]c2ccccc2c1C1(O)C(=O)N(Cc2ccc(Cl)cc2)c2ccccc21 (configuration not stated) | -21.4% | -24.1% | ? | ? | i | ?
Cc1ccccc1C(C(=O)NC1CCCCC1)N(C(=O)Cn1ccnc1C)c1cccc(F)c1 (configuration not stated) | 7.5% | ? | · | · | 3.6% | ·
Cc1ccc(NC(=O)NCC2CCN(Cc3cccc(Cl)c3)CC2)cc1Cl | ? | -12.7% | ? | 10.4µM* | i | ?
CN(C)c1ccc(Nc2nc(N)n(C(=O)c3c(F)cccc3F)n2)cc1 | 20.8% | 24.3µM* | · | · | 18.0% | ·
CC(NC(=O)c1ccc(Nc2nc3ccccc3n3nnnc23)cc1)c1ccccc1 (configuration not stated) | 16.4% | 12.4% | ? | -11.8% | -19.1% | -37.0%
Fc1ccc(Nc2nc(Nc3ccc(F)cc3)nc(N3CCOCC3)n2)cc1 | ? | -17.2% | 4.1% | 2.07µM* | 15.4% | -20.1%
SMILES | HTT promoter inh | HTT-AS act | S16 F2sN tox | mTORC1 inh | SKOV3 invasion | PMP22 txn prim
COc1ccc(Cl)cc1C1CC(=O)Nc2cc3c(cc21)OCCO3 (configuration not stated) | ? | -45.7% | ? | ? | -7.6% | 2.47µM*
CCN1CCC(N(Cc2ccc3c(c2)OCO3)C(=O)Nc2ccccc2OC)CC1 | -10.6% | -8.4% | 0.9% | -17.1% | 1.0% | 8.1%
COc1cccc(Nc2sc(C(=O)c3ccc(F)cc3)c(N)c2C(=O)NCc2ccc(Cl)cc2)c1 | ? | -15.5% | 0.8% | -5.6% | 3.9% | -42.0%
CCCn1c(=O)c2[nH]c(C34CC5CC3C[C@@H](C5)C4)nc2n(CCC)c1=O | 4.4% | -3.3% | · | · | -4.5% | ·
Cc1ccc(-n2ncc3c(N4CCCCC4)ncnc32)cc1Cl | -86.0% | -84.0% | -0.6% | 9.9% | 3.9% | -13.6%
Cc1ccc2oc(-c3ccc(C)c(NC(=O)C(C)(C)Oc4ccc(Cl)cc4)c3)nc2c1 | 48.9% | 10µM* | 7.5% | 11.7% | -29.0% | -6.9%
Cc1ccc(CN(Cc2ccco2)C(=O)COc2ccc(C)c(C)c2)cc1 | -6.9% | -3.0% | -8.4% | -12.2% | i | -88.5%
CC(C)c1nn2c(=O)cc(COC(=O)c3cccs3)nc2s1 | 46.8% | 3.98µM* | -17.8% | -14.7% | i | -15.1%
O=C(Nc1ccc(Cl)c(Cl)c1)N(Cc1c[nH]c2ccccc12)C1CCCCC1 | 47.4% | ? | ? | -13.8% | i | ?
Cc1[nH]c2ccccc2c1CCNCc1ccc(C=CC(=O)NO)cc1 | 265.9% | ? | · | · | 17.4% | ·
CCc1ccc(S(=O)(=O)c2nnn3c2nc(N(C)Cc2ccccc2)c2cc(Cl)ccc23)cc1 | -9.8% | 16.3% | 10.3% | -5.3% | 9.4% | 2.4%
CCN1CCC(N(Cc2ccc(F)cc2)C(=O)Nc2ccc(C)c(F)c2)CC1 | -9.6% | -8.0% | 7.9% | 16.5µM* | -19.1% | 17.1%
COc1ccccc1-c1cc(C(=O)Nc2cc(Cl)ccc2O)no1 | · | · | · | -28.7% | 1.9% | ·
O=C(COc1ccc(F)cc1)Nc1ccc(Cl)c(-c2nc3ccccc3[nH]2)c1 | -27.5% | -20.8% | 11.7% | -9.1% | -1.2% | 4.6%
Cc1ccccc1C(=O)Nc1sc2c(c1C(=O)O)CCC(C(C)(C)C)C2 (configuration not stated) | 2.82µM* | -37.2% | -4.3% | 0.4% | -6.3% | 11.5%
CCCCNC(=O)CCc1c(C)nc2cc(-c3ccccc3)nn2c1C | 2µM* | -69.6% | 0.3% | -5.2% | i | -0.5%
